Data reported in PubChem BioAssay AID504599 (National Center for Advancing Translational Sciences (NCATS), 2011).
Calls of active or inactive are those of the source. Calls come from the whole dose curve; as a rule, active = well fitted inhibition curve with a large enough effect; inconclusive = small, poorly fitted or top-dose-only effect; inactive = flat fitted curve, though single readings scatter.

Test: Quantitative high throughput screen for delayed death inhibitors of the malarial parasite plastid, 96 hour incubation.
Conditions: P. falciparum luciferase growth
Description: NIH Molecular Libraries Probe Production Network [MLPCN] NIH Chemical Genomics Center [NCGC] MLPCN Grant: R21 NS059500 Assay Provider: David Fidock and Eric Ekland, Columbia University The goal of this screen is to discover new antimalarial compounds that act by inhibiting the development of the apicoplast in the malarial parasite Plasmodium falciparum. The biochemical processes that make this organelle essential for erythrocytic stage parasites are not well understood. However, antibiotics, such as azithromycin and tetracycline, which target the apicoplast translational machinery, have a potent antimalarial effect. […] We have developed a cell-based assay that measures parasite growth based on the expression of an integrated copy of a firefly luciferase reporter. […] Growth inhibition is detected by a decrease in luciferase activity
Four microliters of culture medium (RPMI 1640 with 0.5% w/v Albumax (GIBCO), 24 mM sodium bicarbonate and 10 ug/mL gentamycin) were dispensed by a Multi-drop Combi into white solid 1536-well plates (Grenier) and 23 nL compound was added by a pin tool. […] Two microliters of luciferase detection reagent was added and luminescence was detected by a ViewLux (PerkinElmer) reader

Row | SMILES | Potency
1 | COc1ccc(COC[C@H](C)N2C[C@@H](C)[C@H](CN(C)S(=O)(=O)c3ccc(F)cc3)OCCCC[C@H](C)Oc3ccc(NC(=O)Nc4ccccc4)cc3C2=O)cc1 | 0.0025 µM (active)
2 | COCCOC(=O)N(C)C[C@@H]1OCCCC[C@H](C)Oc2ccc(NC(=O)Nc3ccccc3)cc2C(=O)N([C@@H](C)CO)C[C@H]1C | 17.9 µM (active)
